Test results as given in PubChem BioAssay (NCATS).
Inconclusive results are not listed. Where a call stands in place of a potency, no number is given. Active and inactive are the calls of the source. Calls come from the whole dose curve; as a rule, active = well fitted inhibition curve with a large enough effect; inconclusive = small, poorly fitted or top-dose-only effect; inactive = no such curve, though single readings can be large or run the other way.

System: Zika virus NS2B-NS3 protease (unlinked)
Experiment: Optimization of GU AMC qHTS for Zika virus inhibitors: Unlinked NS2B-NS3 protease assay (AID 1347151); note: nearly all actives have a fitted effect of over 80% in size
Details: recombinant ZIKV NS2B-NS3 protease, fluorogenic AMC substrate; series mostly up to 52.5 µM
In short: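 Fluorescence read-out (340 nm ex / 450 nm em) of AMC peptide cleavage, taken immediately and after 15 min at room temperature (~20% conversion). Enzyme was the unlinked NS2B–NS3 complex at 25 nM in Tris pH 8.0 buffer.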
Potency is the fitted concentration of half-maximal effect.

Q: O=C(O)CC[C@@H](C(=O)O)N1C(=O)c2ccccc2C1=O was tested. Which Potency did it give?
A: inactive

Q: Nc1ncnc2c1ncn2[C@@H]1O[C@H](COP(=O)(O)OP(=O)(O)OP(=O)(O)OP(=O)(O)OC[C@@H]2O[C@H](n3cnc4c(N)ncnc43)[C@@H](O)[C@H]2O)[C@@H](O)[C@H]1O was tested. Which Potency did it give?
A: inactive

Q: How did the Potency turn out when CC(N)C(=O)OC(C)(C)Cc1ccc(Cl)cc1 (stereo not given) was run?
A: inactive

Q: CCCCN(CC)c1nc(C)nc2c1c(C)cn2-c1c(C)cc(C)cc1C was tested. Which Potency did it give?
A: 26.7 µM (active)

Q: Nc1ncnc2c1ncn2[C@@H]1O[C@H](COP(=O)(O)CP(=O)(O)OP(=O)(O)O)[C@@H](O)[C@H]1O was tested. Which Potency did it give?
A: inactive

Q: How did the Potency turn out when Clc1ccc(N2CCN(Cc3c[nH]c4ncccc34)CC2)cc1 was run?
A: inactive

Q: How did the Potency turn out when CN(C)c1nc(N)c(C(=O)N=C(N)N)nc1Cl was run?
A: inactive

Q: With CNc1ncnc2c1ncn2[C@@H]1O[C@H](CO)[C@@H](O)[C@H]1O as the compound, how does the Potency read?
A: inactive

Q: C[N+](C)(C)CCOP(=O)(O)OP(=O)([O-])OC[C@H]1O[C@@H](n2ccc(N)nc2=O)[C@H](O)[C@@H]1O was tested. Which Potency did it give?
A: inactive

Q: For Nc1ccn([C@@H]2O[C@H](CO)[C@@H](O)[C@@H]2O)c(=O)n1, which Potency is on record?
A: inactive

Q: Which Potency does the source give for O=P(O)(O)C(Cl)(Cl)P(=O)(O)O here?
A: inactive

Q: How did the Potency turn out when O=[N+]([O-])c1ccc(CSc2ncnc3c2ncn3[C@@H]2O[C@H](CO)[C@@H](O)[C@H]2O)cc1 was run?
A: inactive

Q: OC[C@H]1O[C@@H](n2cnc3c(NC4CCCC4)ncnc32)[C@H](O)[C@@H]1O was tested. Which Potency did it give?
A: inactive

Q: CSc1ccccc1N1CCN(CCCCCC(=O)NC2CCCc3ccccc32)CC1 (stereo not given) was tested. Which Potency did it give?
A: inactive

Q: How did the Potency turn out when CO/N=C(\C(=O)N[C@@H]1C(=O)N2C(C(=O)O)=C(COC(C)=O)CS[C@H]12)c1csc(N)n1 was run?
A: inactive
